# Screening data: PubChem, several laboratories
# TIM10 inh – growth inhibitors of TIM10 yeast strain. S. cerevisiae TIM10 strain growth, BacTiter-Glo luminescence, 24 h. inhibition, % at 10 µM. 1.4% of 330,000 active. AID 463195;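 active = inhibition of 40% or more at the single tested concentration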;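 note: wild-type TIM10 isogenic control strain grown at permissive 25 °C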
# tim23-1 inh – inhibits growth of tim23-1 mutant yeast. S. cerevisiae tim23-1 growth, BacTiter-Glo luminescence, 24 h. inhibition, % at 20 µM. 1.3% of 330,000 active;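 active = growth inhibition of the mutant yeast at or above 50%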;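 note: temperature-sensitive mutant grown at 25 °C; plate controls were DMSO-treated mutant yeast for no effect and medium wells lacking yeast for full effect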
# NALP3 yeast inh – NALP3 inhibition in yeast. Yeast reconstituted NLRP3/ASC/caspase-1, beta-gal luminescence, 24 h. inhibition, % at 10 µM. 0.39% of 330,000 active;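 active = inhibition of 50% or more; inactive = inhibition below 50%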;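 note: plate controls were induced DMSO wells for no effect and uninduced yeast grown without galactose for full effect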
# tim10-1 inh – tim10-1 yeast growth inhibition | S. cerevisiae tim10-1 ts strain growth, BacTiter-Glo, 24 h | inhibition, % at 20 µM | 2.2% of 330,000 active | AID 463190;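 active = inhibition of at least 40%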;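 note: mutant grown at 25 °C; 0% = DMSO wells with yeast and 100% = wells holding no yeast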
# NALP1 yeast inh – blocks the NALP1 inflammasome reconstituted in yeast | inhibition, % at 10 µM | S. cerevisiae NALP1/ASC/caspase-1 growth, X-gal OD620, 72 h | AID 2071 | 0.61% of 280,000 active; in the data active = inhibition mostly above about 24%, no sharp cut-off; inactive = mostly below about 32%
# PfHsp90 yeast 2 – inhibits growth of yeast expressing Plasmodium falciparum Hsp90; S. cerevisiae expressing PfHsp90, BacTiter-Glo ATP, 48 h; yeast lacking PDR1 and PDR3 efflux regulators; inhibition, % at 9.4 µM; 0.32% of 310,000 active;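 active = every replicate shows inhibition above about 80%, whatever the replicate mean, limit read from the data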;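 note: 0% = DMSO neutral controls and 100% = 20 µM radicicol positive controls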
# tim10 confirm – confirmation of TIM10 yeast growth inhibitors; shares compounds with TIM10 inh; S. cerevisiae tim10 strain growth, BacTiter-Glo luminescence, 24 h; inhibition, % at 10 µM; 63% of 4,600 active;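 active = inhibition of yeast growth at or above a set limit in either of two replicates at 10 µM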;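 note: this counterscreen used the strain with wild-type TIM10; 0% = yeast with DMSO and 100% = medium wells lacking yeast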
# * = called active by the depositor; · = not tested or not shown. Hits are enriched below; roughly 4.1% of the tested compounds scored in any of these assays.
SMILES,TIM10 inh,tim23-1 inh,NALP3 yeast inh,tim10-1 inh,NALP1 yeast inh,PfHsp90 yeast 2,tim10 confirm
CC(NC(=O)CSc1ncccc1C(=O)O)C1CC2CCC1C2 (stereo not given),16,14,0,11,12,6,·
O=C(c1cc(-c2cccs2)on1)N1CCN(C(c2ccccc2)c2ccccc2)CC1,50*,31,-4,30,1,-9,31*
COc1ccc(N=c2cc(-c3ccc(O)cc3)oc3ccccc23)cc1,31,47,7,40,38,-2,·
O=C(Nc1ccccc1C(=O)NCCCN1CCOCC1)c1ccc(Cl)cc1,12,13,18,17,16,3,·
CC(C)(C)C(=O)O/N=C1/C(=O)N(c2ccccc2)c2ccccc21,52*,25,28,27,-1,·,61*
CC1CCCCN1S(=O)(=O)c1ccc(C(=O)N(CCCN(C)C)c2nc3ccc(Br)cc3s2)cc1 (stereo not given),40,11,10,16,13,-1,23
CCC(C)c1ccccc1N1CC(C(=O)N2CCN(S(=O)(=O)c3cccc([N+](=O)[O-])c3)CC2)CC1=O (stereo not given),-2,-13,13,-19,·,-15,·
C/C(=N\NC(=S)NC1CCCCC1)c1ccc(O)cc1,49*,40,-5,32,17,·,42*
CC1(C)C([N+](=O)[O-])C(c2ccc(Cl)cc2)NC(c2ccc(Cl)cc2)C1[N+](=O)[O-] (stereo not given),42*,30,-13,37,15,-14,38*
CC1CN(CC(O)COC(c2ccc(Cl)cc2)c2ccc(Cl)cc2)CC(C)O1 (stereo not given),46*,35,9,32,28,7,40*
CCCn1c(N)c(C(=O)CN(C)CC(=O)Nc2ccc(F)cc2)c(=O)[nH]c1=O,-4,9,5,0,·,·,·
Cc1ccc(NC(=O)c2ccc3c(=O)n4c(nc3c2)CCC4)cc1S(=O)(=O)N(C)C,8,0,16,-9,·,·,·
O=C(N/N=C/c1c(O)ccc2ccccc12)c1cccnc1,42*,42,11,13,23,-7,37*
CCOc1ccc(NC(=S)Nc2cc(OC)c(Cl)cc2OC)cc1,40*,30,12,35,26,-4,5
CC(C)(C)C1CCC(=NNC(=S)Nc2cccnc2)CC1 (stereo not given),44*,48,14,39,2,8,35*
CCOc1ccc2nc3cc(NCc4ccc(OC)cc4)ccc3c(N)c2c1,83*,47,20,38,15,4,75*
O=C(N=Nc1c(O)[nH]c2ccccc12)c1cccs1,62*,11,30,24,9,-20,47*
COc1ccc(N2C(=O)c3ccccc3C(C)(C)C2=O)cc1,27,45,15,23,14,-7,·
O=C1C=C(c2cccc(Cl)c2)C[C@@H](c2ccc(Cl)cc2)C1,10,39,3,2,·,-15,·
NNc1nc2c(-c3ccc(Cl)cc3)nnn2c2ccccc12,69*,21,-2,22,-9,24,70*
CC12CC(c3ccccc3O1)N(C(=O)c1ccco1)C(=S)N2c1ccc(F)cc1 (stereo not given),42*,48,-1,38,6,23,40*
O=C(Nc1ccc2oc(-c3ccncc3)nc2c1)c1ccccc1,45*,9,12,1,-4,-2,-3
CC(=O)c1ccc2noc(-c3ccccc3)c2c1,-5,4,19,-5,7,5,·
COc1ccc(OCC2NCCc3cc(OC)c(OC)cc32)cc1 (stereo not given),19,36,12,24,9,-33,·
C/C(CCc1ccccc1)=N\NC(=S)NCCc1ccccc1,4,30,28,27,9,27,·
O=C(COc1ccccc1Br)c1ccc2c(c1)OCO2,7,12,7,19,·,-1,·
COc1cc2c(C(=O)N3CCN(c4ccccc4C)CC3)c(C)oc2cc1Br,52*,21,18,37,-18,-13,35*
COc1ccc2nc(NC(=O)C3CCN(S(=O)(=O)c4cccc5nsnc45)CC3)sc2c1,40*,18,5,19,4,-9,-24
O=C(/C=C/c1ccccc1Cl)NCCc1ccccc1,49*,39,45,3,3,-8,46*
